Test systems include HT29 colon; SNB-75 CNS; SNB-19 CNS; U251 CNS; PC-3 prostate; SK-MEL-5 melanoma; UACC-62 melanoma; LOX IMVI melanoma; SK-MEL-2 melanoma; SK-MEL-28 melanoma.
Holding throughout (assay): NCI-60 one-dose screen, 48 h (100 = growth as untreated, 0 = no growth, -100 = all killed)
What all share (details): 10 µM

This is part of a sample that, as a whole, favours compounds with a hit. Of some 83,000 tested, about 20% had one in any assay.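 The test compound was applied at a single concentration to cells in 96-well plates for 48 hours, and percent growth was recorded.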 Unmarked numbers belong to inactive results. Active and inactive are the calls of the source. How the source made its calls: active means growth percent below 10; inactive means the rest.

For `CN(C)C(=S)N/N=C\C=N/NC(=S)N(C)C`, the growth was 13.5% with HT29 colon; 64% with SNB-75 CNS; 90.3% in the experiment on SNB-19 CNS; 42.8% in the experiment on U251 CNS; -18.4% (active) in the experiment on PC-3 prostate; 64.8% in the experiment with SK-MEL-5 melanoma. Moreover, the growth was 73.2% in the experiment on UACC-62 melanoma, 43.9% with LOX IMVI melanoma and 85% in the experiment with SK-MEL-2 melanoma.
For `Cc1cccc2c(NCCN(C)C)c3cccc(C(=O)NCCN(C)C)c3nc12`, the growth in the experiment on HT29 colon was -43.7% (active); with SNB-75 CNS, -24.7% (active); with SNB-19 CNS, 14.5%; in the experiment on U251 CNS it was -43% (active); in the experiment with PC-3 prostate, -31% (active); with SK-MEL-5 melanoma it was 3.71% (active). The growth in the experiment with UACC-62 melanoma is 20.8%; in the experiment with LOX IMVI melanoma it was -61.9% (active); in the experiment with SK-MEL-2 melanoma it was -6.23% (active).
Consider `Cc1cc(O)c(C(C)(C)C)cc1Sc1cc(C(C)(C)C)c(O)cc1C`, for which the growth with HT29 colon is 97.1%; in the experiment on SNB-75 CNS, 54.2%; in the experiment on SNB-19 CNS, 81%; in the experiment with U251 CNS it was 60%; with PC-3 prostate, 22.5%; in the experiment on SK-MEL-5 melanoma it was 33.7%. For the same molecule, the figures for the growth in the experiment with UACC-62 melanoma, in the experiment on LOX IMVI melanoma and with SK-MEL-2 melanoma were 16.3%, 63.9% and 72.6%, respectively.
With `CN1CC[C@@H](c2c(O)cc(O)c3c(=O)cc(-c4ccccc4Cl)oc23)[C@@H](O)C1`, the growth in the experiment with HT29 colon is -7.65% (active); in the experiment with SNB-75 CNS it was -71.9% (active); in the experiment with SNB-19 CNS, 13.6%; in the experiment with U251 CNS it was 8.62% (active); with PC-3 prostate, -48.9% (active); in the experiment on SK-MEL-5 melanoma it was -38.5% (active). The growth is -48.8% (active) in the experiment on UACC-62 melanoma, 5.25% (active) in the experiment with LOX IMVI melanoma and -40.7% (active) in the experiment with SK-MEL-2 melanoma.
On to `COc1ccc(N=C2C(=Nc3ccc(OC)cc3)N(c3ccc(N(C)C)cc3)C(=S)N2c2ccc(OC)cc2)cc1`, for which the growth in the experiment on HT29 colon is 84%; with SNB-75 CNS it was 8.69% (active); in the experiment with SNB-19 CNS, 75.1%; in the experiment on U251 CNS, 49.3%; in the experiment with PC-3 prostate, 52.5%; in the experiment with SK-MEL-5 melanoma it was 84.8%. Moreover, the values for the growth with UACC-62 melanoma, with LOX IMVI melanoma and with SK-MEL-2 melanoma were 98.2%, 86.3% and 90.7%, respectively.
Regarding `COc1cc(-c2nc(-c3nnc(-c4ccc(F)c(Cl)c4)o3)c3ccccn23)cc(OC)c1OC`, the growth was 15.2% in the experiment on HT29 colon; 3.25% (active) in the experiment on SNB-75 CNS; 4.53% (active) in the experiment with SNB-19 CNS; 31.8% with U251 CNS; 56.1% in the experiment with PC-3 prostate; 33.9% in the experiment with UACC-62 melanoma. In addition, the growth in the experiment on LOX IMVI melanoma is 58.2%; with SK-MEL-28 melanoma, 41.4%; in the experiment with SK-MEL-2 melanoma, 25.8%.
With `Clc1cc2c(c(CSc3nc4ccccc4n4cccc34)c1)OCOC2`, the growth with HT29 colon was 88.3%; in the experiment with SNB-75 CNS, 62%; in the experiment with SNB-19 CNS it was 107%; with U251 CNS, 85.9%; in the experiment on PC-3 prostate it was 60.5%; with UACC-62 melanoma, 112%. Moreover, the growth in the experiment on LOX IMVI melanoma is 87.5%; in the experiment on SK-MEL-28 melanoma, 92.8%; with SK-MEL-2 melanoma it was 79.7%.
Regarding `O=C(Nc1cccc(-n2cc(-c3ccncc3)c(-c3ccc(O)c(Cl)c3)n2)c1)c1ccc(N2CCOCC2)c(C(F)(F)F)c1`, the growth in the experiment with HT29 colon is 12.4%; with SNB-75 CNS, 33.5%; with SNB-19 CNS it was 67.9%; in the experiment on U251 CNS, -13% (active); with PC-3 prostate, 24.4%; with UACC-62 melanoma, 43.3%. Besides, the growth in the experiment on LOX IMVI melanoma is 21.1%; in the experiment on SK-MEL-28 melanoma, 49.7%.
In the case of `CC(=O)O[C@]1(C)CC[C@H]2[C@H](CNCCc3ccc(Cl)cc3)C(=O)O[C@@H]2C2=C(C)C(=O)C[C@H]21`, the growth in the experiment with HT29 colon was 90%; with SNB-75 CNS it was 64.1%; with SNB-19 CNS, 79.4%; in the experiment on U251 CNS, 91.3%; with PC-3 prostate, 86.9%; in the experiment on UACC-62 melanoma, 97.9%. For the same molecule, the growth with LOX IMVI melanoma was 90.6%; in the experiment with SK-MEL-28 melanoma, 101%; with SK-MEL-2 melanoma, 114%.
Take `CC(=O)c1cc(Cl)ccc1O`: the growth in the experiment on HT29 colon is 106%; in the experiment on SNB-75 CNS, 95.4%; in the experiment on SNB-19 CNS it was 113%; in the experiment on U251 CNS, 107%; in the experiment on PC-3 prostate, 91.1%; in the experiment on UACC-62 melanoma, 108%. Also, the growth in the experiment with LOX IMVI melanoma was 102%; with SK-MEL-28 melanoma it was 109%; with SK-MEL-2 melanoma, 110%.
For the molecule `COc1ccc2c(c1)C(=O)c1c-2c(OCCN(C)C)nc2ccccc12`, the growth is 12.2% with HT29 colon; 47.2% in the experiment with SNB-75 CNS; 42.9% in the experiment with SNB-19 CNS; 21.1% with U251 CNS; 47.2% in the experiment with PC-3 prostate; 52.4% in the experiment on UACC-62 melanoma. The growth was -41.8% (active) in the experiment on LOX IMVI melanoma, 64.9% in the experiment on SK-MEL-28 melanoma and 16.5% with SK-MEL-2 melanoma.
`Nc1c(C(=O)Nc2cccc(F)c2)sc2nc3c(cc12)C(=O)CCC3`: the growth was 16.7% with HT29 colon; 24.9% in the experiment with SNB-75 CNS; 48.9% in the experiment with SNB-19 CNS; 32.1% with U251 CNS; 20.7% in the experiment on PC-3 prostate; 43.4% with UACC-62 melanoma. Besides, the growth was 46.5% in the experiment with LOX IMVI melanoma, 49.7% with SK-MEL-28 melanoma and 43.3% in the experiment with SK-MEL-2 melanoma.
Regarding `COc1cc(NC(=O)CCSc2nc3ccc(Cl)cc3c(=O)n2Cc2ccccc2)cc(OC)c1OC`, the growth in the experiment with HT29 colon is 76.2%; in the experiment on SNB-75 CNS, 36.6%; in the experiment on SNB-19 CNS it was 92.1%; in the experiment with U251 CNS it was 70.2%; with PC-3 prostate it was 43.4%; in the experiment on UACC-62 melanoma, 53.4%. In addition, the growth in the experiment on LOX IMVI melanoma was 91.1%; in the experiment with SK-MEL-28 melanoma, 70.7%; with SK-MEL-2 melanoma it was 73.7%.
On to `COc1cccc(-c2cc(-c3cccc(NS(C)(=O)=O)c3)nc(N)c2C#N)c1O`, for which the growth in the experiment with HT29 colon is 12.6%; in the experiment on SNB-75 CNS, -16.4% (active); in the experiment on SNB-19 CNS, 42.3%; in the experiment on U251 CNS, 30.9%; with PC-3 prostate it was 16.6%; with UACC-62 melanoma it was 52.9%. The growth in the experiment on LOX IMVI melanoma was 46.6%; in the experiment on SK-MEL-28 melanoma, 76.7%; in the experiment with SK-MEL-2 melanoma, 69%.

(Values after PubChem BioAssay (NCI).)
